From PubChem BioAssay
An excerpt weighted towards active compounds, which were near 3.7% of everything screened.
Nrf2 block = blocks Nrf2 signaling; A549 ARE-Fluc reporter, luciferase luminescence, 18-24 h; Potency, µM (titrated, usually from 46 µM), without a hit: at the highest dose activity change, negative = inhibition, usual class: inhibitors; 360,000 compounds, 2.1% hits; note: % is set by controls: 0 for no effect and ±100 for the full control effect; nearly all actives have a fitted effect of over 60% in size
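Reporter: ARE-Fluc in A549. Exposure: 18-24 h, 37 °C, 5% CO2, 5% FBS OPTI-MEM. Readouts: fluorescent cytotoxicity (CellTiter-Fluor), then luminescent Nrf2 signal after BugLite.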
ELG1 DNA repair = blocks ELG1-dependent DNA repair in HEK293T cells | HEK293T ELG1-luciferase reporter, luminescence, 16 h; DNA damage induced by 5-fluorouridine | 330,000 compounds, 2.3% hits | Potency, µM (titrated, usually from 46.1 µM), for inactives: top-dose activity change, negative = inhibition, actives largely listed as inhibitors; note: % is set by controls: 0 for no effect and ±100 for the full control effect; nearly all actives have a fitted effect of over 55% in size
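Cells (2,000 per well) received 5-fluorouridine plus test compound or DMSO and were incubated 16 hr at 37 °C, 5% CO2. Luciferase activity was read by luminescence 30 min after ONE-Glo addition; signal suppression marked inhibition of damage-induced ELG1 function.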
Nrf2 activator = Nrf2 pathway activation. AREc32 ARE-luciferase reporter (MCF7-derived line), luminescence, 24 h. Potency, µM (titrated, usually from 46.1 µM), for the others: top-dose activation, most hits filed as activators. 410,000 compounds, 0.31% hits; note: % of control where 0% means no effect; nearly all actives have a fitted effect of over 65% in size
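AREc32 cells carrying an ARE-driven firefly luciferase, 1000 cells/well in OPTI-MEM with 5% FBS, dosed after overnight attachment and incubated 24 hr at 37 deg C. Steady-Glo luminescence read after 30 min at RT.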
A549 viability = A549 cytotoxicity, counter-screen for Nrf2 inhibitors. A549 ARE-Fluc cells, CellTiter-Fluor viability, 18-24 h. Potency, µM (series often up to 46 µM), for the others: at the top dose activity change, negative = cytotoxicity, actives largely listed as inhibitors. 390,000 compounds, 0.16% hits. AID 504648; note: % is set by controls: 0 for no effect and ±100 for the full control effect
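A549 ARE-Fluc cells in 5% FBS OPTI-MEM, 5000 cells/well, rested 2 h then exposed to compounds in concentration-response for 18-24 h at 37 °C. Viability by CellTiter-Fluor fluorescence (Ex 405/Em 525) after 30 min; luciferase luminescence (BugLite, 15 min, RT) read afterwards.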
* hit, by the source's call; u = inconclusive; x = no result shown; [ ] = another dose, or the depositor's remark. Calls come from the whole dose curve; as a rule, active = well fitted curve in the direction sought with a large enough effect; inconclusive = small, poorly fitted or top-dose-only effect, or another doubt; inactive = no such curve, though single readings can be large; an effect the other way counts as inactive or inconclusive. Potency is the fitted concentration of half-maximal effect.

SMILES	Nrf2 block	ELG1 DNA repair	Nrf2 activator	A549 viability
CN(C)S(=O)(=O)c1cccc(NC(=O)c2ccc(NS(=O)(=O)c3cccs3)cc2)c1	6%	-13%	2%	0%
CC(C)(C)S(=O)N1Cc2cc(CO)ccc2[C@@H]1CCO (some centres not stated)	u	x	2%	7%
CCOc1ccc(CCNC(=O)c2nn(C)c3c2CS(=O)(=O)c2ccccc2-3)cc1OCC	u	18µM*	0%	-2%
COc1ncccc1-c1cc2nc(NCCNC(C)=O)n(C)c(=O)c2s1	x	x	3.5µM*	x
CCCc1nc2ccccc2c(C(=O)OCC(=O)N2CCc3ccccc32)c1CC	u	16µM*	-1%	-5%
CCOc1ncccc1C(=O)NNC(=O)c1ccc(NS(=O)(=O)c2cccs2)cc1	2%	9%	2.5µM*	0%
COC(=O)CC1(C(=O)OC)Oc2ccc(Br)cc2C(=O)N1c1cccc(Cl)c1Cl (configuration not stated)	-15%	u	0%	-13%
O=C(O)CCn1cc(/C=C2/NC(=S)N(c3ccccc3)C2=O)c(-c2ccccc2)n1	-3%	3%	-1%	-18%
COc1ccc(NC(=O)CC(C)n2nc(C)cc2C)cc1Cl (configuration not stated)	23%	x	0%	-3%
CCC1Oc2ccc(Cl)cc2N(CC(=O)NCCc2ccc(Cl)cc2)C1=O (configuration not stated)	x	x	-1%	2%
Cc1noc(C)c1S(=O)(=O)Nc1ccc2c(c1)C(=O)N([C@H](C)CO)C[C@H](C)[C@@H](CN(C)S(=O)(=O)c1ccccc1)O2	-3%	u	0%	0%
CCCCOc1ccc(C(=O)Nc2ccc3oc(-c4cccnc4)nc3c2)cc1	-20%	x	0%	-1%
CC(C)N(Cc1nc(-c2ccc(Cl)cc2)no1)C(=O)CCCN1C(=O)c2ccccc2C1=O	u	23µM*	0%	1%
Cc1ccc(-c2cc(-c3ccc4c(c3)OCO4)c(C#N)c(N)n2)o1	-11%	21µM*	5%	u
Cc1c(/C=N/NC(=O)c2ccccc2O)c2ccccn2c1C(=O)c1ccc(F)cc1	21µM*	23µM*	3%	18µM*
Cc1ccc2nsnc2c1S(=O)(=O)Nc1cccc2cccnc12	8.2µM*	x	x	u
COc1cccc(C2c3c(ncn(-c4ccccc4Cl)c3=N)Oc3ccc4ccccc4c32)c1 (configuration not stated)	-18%	x	x	18%
Cn1ncc([N+](=O)[O-])c1C(=O)Nc1ccccc1C#N	x	x	0%	x
Cc1ccc(CN2CCN(Cc3cccn3-c3nccs3)CC2CCO)cc1 (configuration not stated)	-5%	-10%	2%	-10%
CCOC(=O)c1ccc(N2C(=O)c3[nH]nc(-c4ccc(OC)cc4)c3C2c2cccc(O)c2)cc1 (configuration not stated)	u	x	-4%	-28%
COc1cccc(N=c2oc3ccc(OC)cc3cc2-c2nc3ccccc3[nH]2)c1	u	x	14%	13µM*
Oc1c(N=Nc2ccccc2)sc2ccccc12	21%	u	2.8µM*	7%
Cc1nn(-c2ccccn2)c2c1C(c1c(F)cccc1Cl)C1=C(N2)c2ccccc2C1=O (configuration not stated)	x	15µM*	x	x
COc1ccccc1C(=O)NCCC(=O)N1CCN(S(=O)(=O)c2ccccc2C(F)(F)F)CC1	-4%	-5%	0%	-3%
CC(=O)N1CCOc2ccc(S(=O)(=O)N3CCC(C(=O)Nc4ccc(C)c(C)c4)CC3)cc21	16µM*	-5%	0%	-18%
SMILES	Nrf2 block	ELG1 DNA repair	Nrf2 activator	A549 viability
O=c1[nH]c(CN2CCN(S(=O)(=O)/C=C/c3ccccc3)CC2)nc2ccccc12	u	2%	-1%	-4%
Brc1ccc(-c2csc(/N=C/N3CCCC3)n2)cc1	12µM*	u	2%	-9%
Cc1ccccc1-c1noc(CSc2nc3ccccc3[nH]2)n1	18µM*	x	0%	-5%
COc1ccc(C=NNC(=S)NN=Cc2ccc(OC)c(OC)c2)cc1OC	15µM*	x	12%	4%
O=C(Nc1ccc2c(c1)OCO2)c1ccc(Br)c(S(=O)(=O)N2CCCC2)c1	u	21µM*	1%	-1%
Cc1onc(-c2ccccc2)c1-c1ccnn1S(=O)(=O)c1ccc(Cl)cc1	-24%	u	3%	1%
CCOc1ccc(NC(=O)c2sc3nc(C)nc(N4CCOCC4)c3c2C)cc1	u	13µM*	0%	1%
COc1ccc(C2c3ccc(O)cc3Oc3ncn4nc(-c5ccccn5)nc4c32)cc1OC (configuration not stated)	u	21µM*	3%	-4%
Cc1ccc(-n2ncc3c(N4CCCC4)ncnc32)c(C)c1	25%	1%	0%	-5%
COc1cccc(-c2c(C(=O)N/N=C(\C)c3cccs3)nnn2-c2nonc2N)c1	15%	-9%	0%	2%
COc1ccc(/C(C)=N\Nc2nc(-c3ccc(Cl)cc3)cc(C(F)(F)F)n2)cc1OC	-15%	8.2µM*	-1%	7%
N#C/C(=C/c1cn(-c2ccccc2)nc1-c1cccc(OCc2ccccc2)c1)C(=O)NCCCn1ccnc1	u	13µM*	3%	u
CCCCOc1ccc(/C=C/C(=O)N(CC)CC(=O)Nc2ccc3c(c2)OCCO3)cc1OC	u	18µM*	3%	-14%
COc1ccccc1NC(=O)c1ccc(C(=O)c2ccccc2)o1	-10%	-13%	7%	2%
O=C(NCc1ccco1)C(c1ccccc1)N(C(=O)Cc1cccs1)c1ccccc1F (configuration not stated)	u	18µM*	0%	1%
C=CC(=O)Nc1cccc(N(C)c2ccnc(Nc3ccc(N4CCN(C)CC4)cc3)n2)c1	u	x	6%	1µM*
O=C(CSc1ncc(-c2ccc(F)cc2)n1Cc1ccco1)Nc1ccc2c(c1)OCO2	u	x	2%	-11%
Oc1c(Cl)cc(Cl)cc1/C=N/NC(=S)NC1CC2C=CC1C2 (configuration not stated)	u	15µM*	3%	28%
Cc1cccc(OCC(=O)Nc2ccc(N3CCN(C(=O)c4ccccc4)CC3)cc2)c1	u	18µM*	0%	1%
CCCc1cnc(NCCNCC(O)COc2ccc(Cl)c(Cl)c2)nc1 (configuration not stated)	3%	13%	-1%	11%
CCNC(=O)/C(C#N)=C/c1c(N2CCN(Cc3ccc4c(c3)OCO4)CC2)nc2c(C)cccn2c1=O	19%	21µM*	0%	4%
Cc1ccc(C)c(S(=O)(=O)c2cn(Cc3ccccc3)c3cc(N4CCCC4)c(F)cc3c2=O)c1	u	x	0%	-20%
CCc1ccccc1NC(=O)Nc1cc(C(=O)NCc2ccc(C(C)C)cc2)ccc1N1CCCC1	x	x	0%	4%
